Measurements reported in the supplement of paper PMC3334620.
The full ranking holds about 33,000 sequences; the median of “E-score (-0.5 to 0.5)” is about -0.01, and the highest 2% start at about 0.26. This is one part of a sample in which the highest values are shown more often than they occur.

target: Ste12 (UniProt P13574); test: PBM E-score (8-mer binding enrichment) (E-score (-0.5 to 0.5)); higher = stronger / more preferred TF binding; settings: protein concentration: 200 nM; construct: GST-DNA-binding domain
UniProt P13574, sequence (P13574 whole entry, the tested form may be a part): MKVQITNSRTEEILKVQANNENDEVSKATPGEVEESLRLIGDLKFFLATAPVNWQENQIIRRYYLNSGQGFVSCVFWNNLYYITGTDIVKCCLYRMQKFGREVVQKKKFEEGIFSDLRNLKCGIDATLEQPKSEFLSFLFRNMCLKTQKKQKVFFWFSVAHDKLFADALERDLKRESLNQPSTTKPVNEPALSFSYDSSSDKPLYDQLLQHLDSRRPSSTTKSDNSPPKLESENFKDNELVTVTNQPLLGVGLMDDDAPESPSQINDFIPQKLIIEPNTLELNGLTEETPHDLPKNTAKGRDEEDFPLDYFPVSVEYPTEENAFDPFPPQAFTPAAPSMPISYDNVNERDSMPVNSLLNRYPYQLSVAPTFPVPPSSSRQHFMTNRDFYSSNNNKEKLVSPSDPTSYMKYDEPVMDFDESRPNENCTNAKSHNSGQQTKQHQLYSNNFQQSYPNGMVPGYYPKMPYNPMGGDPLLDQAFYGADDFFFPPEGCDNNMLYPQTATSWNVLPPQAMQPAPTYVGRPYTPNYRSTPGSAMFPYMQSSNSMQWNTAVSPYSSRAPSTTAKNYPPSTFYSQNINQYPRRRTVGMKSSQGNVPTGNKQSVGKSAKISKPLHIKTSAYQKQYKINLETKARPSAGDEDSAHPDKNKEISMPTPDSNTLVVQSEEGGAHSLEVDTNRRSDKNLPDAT
Procedure: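 Universal 'all 10-mer' protein binding microarrays (Agilent AMADID 015681) probed with GST-tagged S. cerevisiae TFs (full-length or DBD) made by in vitro transcription/translation (PURExpress), about 100-200 nM. Bound TF was detected with fluorescent anti-GST. Each ungapped 8-mer (which stands for itself and its reverse complement) is scored by the PBM enrichment score (E-score), a modified Wilcoxon-Mann-Whitney statistic from -0.5 to +0.5, computed with the Universal PBM Analysis Suite. Scale: above 0.35 generally sequence-specific binding.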

First: AGCAGTAG
Second: TGGCCCCA
The “PBM E-score” value of the first is lower: -0.168 for the first, -0.094 for the second.

First: AAGTAGTG
Second: ACCTAATC
The “PBM E-score” value of the first is lower: -0.075 for the first, 0.0677 for the second.

First: CCAAGAAA
Second: AGTAGAAC
The “PBM E-score” value of the first is higher: 0.0914 for the first, -0.0785 for the second.

Compared with AGTAGAAA, GAAAGAAC is lower in “PBM E-score” value: 0.297 for the first, -0.00643 for the second.

Compared with ACAAGAAT, CAAAGAAA is higher in “PBM E-score” value: 0.137 for the first, 0.214 for the second.

First: ACAAGAAA
Second: GAAAGAAA
The “PBM E-score” value of the first is lower: 0.28 for the first, 0.297 for the second.

Going from CGTAGAAA to CCCACATC, the “PBM E-score” value rises from -0.0538 to -0.0169.

Compared with GGCAAGCC, GCTAACCC is lower in “PBM E-score” value: -0.0158 for the first, -0.192 for the second.

Going from CAGCTGCG to AGAAATTG, the “PBM E-score” value rises from -0.0692 to 0.209.

First: CATGGATC
Second: AACTTTAT
The “PBM E-score” value of the first is lower: -0.0524 for the first, 0.165 for the second.

Going from AATAAAAT to ACTAAAAA, the “PBM E-score” value rises from 0.183 to 0.203.

First: ACTAAAAG
Second: ACTAATAC
The “PBM E-score” value of the first is lower: 0.1 for the first, 0.131 for the second.

Compared with ACTAAACC, ACTAATAT is higher in “PBM E-score” value: 0.0959 for the first, 0.288 for the second.

Going from ACTAAAAT to ACTAATAG, the “PBM E-score” value falls from 0.27 to 0.0525.

First: ACTAAAAC
Second: AGAGTCTC
The “PBM E-score” value of the first is higher: 0.272 for the first, -0.00303 for the second.

Compared with CTTGTTCA, GACGTCAC is lower in “PBM E-score” value: -0.105 for the first, -0.136 for the second.

Going from TCATACCA to CATGGTTC, the “PBM E-score” value rises from -0.0469 to 0.19.

First: GTGGGCGA
Second: CGGACCAA
The “PBM E-score” value of the first is higher: -0.0639 for the first, -0.096 for the second.

First: AACTGGTA
Second: ATCGTCGG
The “PBM E-score” value of the first is lower: -0.00841 for the first, 0.00187 for the second.

Going from CCCGTTGC to ACCGTTTC, the “PBM E-score” value rises from -0.145 to 0.3.

First: ACCGTTTG
Second: CCCGTTTA
The “PBM E-score” value of the first is lower: -0.0273 for the first, 0.0626 for the second.

Compared with ACCGTTTA, CCCGTTTC is higher in “PBM E-score” value: 0.059 for the first, 0.274 for the second.

Going from TCACTTAA to CCCGACGA, the “PBM E-score” value rises from 0.191 to 0.284.

First: GCCGACGA
Second: TCCGACGA
The “PBM E-score” value of the first is higher: 0.17 for the first, -0.109 for the second.

Compared with ATAGCATA, GAAGACTA is lower in “PBM E-score” value: -0.011 for the first, -0.0635 for the second.

First: CGATTAAA
Second: TGATTAAA
The “PBM E-score” value of the first is lower: 0.073 for the first, 0.158 for the second.

Going from GAATTGAA to CAATTGAA, the “PBM E-score” value falls from 0.278 to 0.187.

Going from GAATTAAC to GAATTAAA, the “PBM E-score” value rises from 0.00892 to 0.287.

Compared with GGATTAAA, AAATTAAA is lower in “PBM E-score” value: 0.274 for the first, 0.206 for the second.

Compared with TAATTGAA, ATCCTACG is lower in “PBM E-score” value: 0.0688 for the first, -0.141 for the second.

First: GAGCTTGA
Second: AAAAACAC
The “PBM E-score” value of the first is lower: -0.176 for the first, 0.233 for the second.

First: CCGGAACC
Second: GCGGGGTA
The “PBM E-score” value of the first is lower: 0.0511 for the first, 0.143 for the second.

Compared with CAGCCATC, GCTCTACC is lower in “PBM E-score” value: -0.0408 for the first, -0.167 for the second.

Compared with AAGCGAGA, CTCTTTAA is lower in “PBM E-score” value: 0.108 for the first, -0.122 for the second.

First: TTACCGAA
Second: GTACCGAA
The “PBM E-score” value of the first is higher: 0.276 for the first, 0.0964 for the second.

Compared with CTACCAAA, GTACCAAA is higher in “PBM E-score” value: 0.0171 for the first, 0.0457 for the second.

First: CTACCGAA
Second: TTACCAAA
The “PBM E-score” value of the first is lower: -0.131 for the first, 0.263 for the second.

Going from GCATGCCC to GAACTTAA, the “PBM E-score” value rises from 0.105 to 0.115.

Compared with AAACTGTT, CAACTTTA is lower in “PBM E-score” value: 0.162 for the first, 0.161 for the second.

First: AAACTTTA
Second: AAACTGAA
The “PBM E-score” value of the first is higher: 0.294 for the first, 0.268 for the second.

Compared with AAACTTAA, AAACTGTA is lower in “PBM E-score” value: 0.298 for the first, 0.135 for the second.

First: CAACTTAA
Second: AAACTTTG
The “PBM E-score” value of the first is lower: 0.0143 for the first, 0.217 for the second.

Compared with AAGATTGC, ACTTTGAT is higher in “PBM E-score” value: -0.0392 for the first, 0.11 for the second.

First: CCCGGCGG
Second: ATTAAGGG
The “PBM E-score” value of the first is higher: 0.0682 for the first, 0.0581 for the second.

Compared with ATCTCGAC, GATCCCCA is lower in “PBM E-score” value: 0.0726 for the first, 0.0544 for the second.

Going from CGCCTACA to GTAGCCAC, the “PBM E-score” value falls from 0.0882 to -0.27.

Compared with CTGGGGGC, GCCCCACA is higher in “PBM E-score” value: -0.233 for the first, 0.101 for the second.

First: ACCCCACG
Second: GCCCCACC
The “PBM E-score” value of the first is lower: -0.159 for the first, 0.266 for the second.

Going from ACCCCACC to ACCCCACT, the “PBM E-score” value falls from 0.373 to 0.0311.

Going from CCCCCACC to GGACCCGA, the “PBM E-score” value rises from -0.207 to -0.0164.

Going from CTCCACAA to CAAAGCGA, the “PBM E-score” value rises from 0.00925 to 0.0708.

Going from ACAAGGAC to AGAAGACA, the “PBM E-score” value falls from -0.129 to -0.132.

Compared with AACTCGCC, AAATTTAG is higher in “PBM E-score” value: -0.0534 for the first, 0.169 for the second.

Compared with AAATTTCA, GAATTTAA is lower in “PBM E-score” value: 0.0583 for the first, 0.0395 for the second.

Going from AGATTTAA to AAATTTAC, the “PBM E-score” value rises from 0.0444 to 0.197.

First: AAATTTGA
Second: CGATTTAA
The “PBM E-score” value of the first is higher: 0.123 for the first, 0.1 for the second.

First: AAATTTAT
Second: CAATTTAA
The “PBM E-score” value of the first is higher: 0.263 for the first, 0.2 for the second.

First: TAATTTAA
Second: TGATTTAA
The “PBM E-score” value of the first is higher: 0.3 for the first, 0.266 for the second.

Going from AAATTTAA to GGAATGGA, the “PBM E-score” value falls from 0.289 to 0.0113.

First: TTACCCAA
Second: CTTTGCTA
The “PBM E-score” value of the first is lower: 0.0694 for the first, 0.162 for the second.

Compared with CTCACAGA, AACTCGTA is higher in “PBM E-score” value: 0.00059 for the first, 0.143 for the second.

Compared with TCCCCACA, CACCTATC is higher in “PBM E-score” value: -0.0875 for the first, 0.0217 for the second.

Going from CAAAACGA to CCAAACGG, the “PBM E-score” value falls from 0.272 to -0.0425.

Compared with TAAAACGA, CAAAACGG is higher in “PBM E-score” value: 0.134 for the first, 0.302 for the second.

Compared with CAAAACGC, CCAAACGA is lower in “PBM E-score” value: 0.229 for the first, 0.0156 for the second.

Going from GGAAACGA to CGAAACGA, the “PBM E-score” value falls from 0.275 to 0.205.

Going from AAAAACGG to GAAAACGA, the “PBM E-score” value falls from 0.174 to -0.0839.

First: AGAAACGA
Second: AAAAACGA
The “PBM E-score” value of the first is lower: 0.207 for the first, 0.272 for the second.

Compared with CCGCCTCC, CCCGTAAG is higher in “PBM E-score” value: -0.123 for the first, -0.0733 for the second.

Compared with AGGTCAGA, TCTTGACA is higher in “PBM E-score” value: -0.113 for the first, -0.0432 for the second.

Compared with ACCCATCC, AACCAATC is higher in “PBM E-score” value: 0.00204 for the first, 0.259 for the second.

Going from GAAAAAGA to CGGCTAAG, the “PBM E-score” value falls from 0.241 to 0.0459.

Going from CATAGCGG to AGACAGCT, the “PBM E-score” value rises from -0.207 to -0.111.

Compared with AAGAAGAA, TTAACTAA is higher in “PBM E-score” value: 0.123 for the first, 0.221 for the second.

Going from GTCTCCAA to CAAAAACA, the “PBM E-score” value rises from 0.0569 to 0.153.

Going from ATAAAACC to AGAAAACA, the “PBM E-score” value falls from 0.294 to 0.152.

Going from ATAAAAAC to ATAAACCC, the “PBM E-score” value rises from 0.134 to 0.211.

Going from AAAAAACA to CTAAAACC, the “PBM E-score” value falls from 0.331 to 0.192.

Compared with CTAAAACA, ATAAAACA is higher in “PBM E-score” value: 0.355 for the first, 0.368 for the second.

Compared with ATAAAAAA, TAAAAACA is lower in “PBM E-score” value: 0.248 for the first, 0.223 for the second.

Compared with GAAAAACA, ACGTTGAT is lower in “PBM E-score” value: 0.21 for the first, 0.0985 for the second.

Compared with AGTCAGTG, CTTAGCAC is lower in “PBM E-score” value: -0.0387 for the first, -0.0994 for the second.

First: ATACCACG
Second: ACATAGCA
The “PBM E-score” value of the first is higher: 0.0272 for the first, -0.115 for the second.

First: ATAAAACG
Second: AGTAAACA
The “PBM E-score” value of the first is higher: 0.37 for the first, 0.0888 for the second.

First: CGTAAACA
Second: GTAAAAAA
The “PBM E-score” value of the first is lower: 0.186 for the first, 0.217 for the second.

Compared with ATTAAACG, ATAAACCG is lower in “PBM E-score” value: 0.155 for the first, 0.0871 for the second.

With GTAAAAAC the “PBM E-score” value was 0.206.
